Hits are enriched below; roughly 11% of the tested compounds scored in any of these assays.
NPR1 antag: human Npr1 receptor antagonism; HEK293 hNpr1 GloSensor cGMP, ANP-stimulated luminescence; Potency, µM (doses to about 46.3 µM), without a hit: at the highest dose activity change, negative = inhibition, actives largely listed as inhibitors; 76,000 tested, 1.6% active; AID 1347048; calls by dose curve; further: on the % scale 0 is the no-effect control and ±100 the full control effect; nearly all actives have a fitted effect of over 60% in size
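HEK293 cells stably expressing human Npr1 and cGMP GloSensor pGS-40F, loaded 2 h with 2% GloSensor reagent, given compound 30 min at room temperature. Luminescence read before and 20 min after 0.1 nM hNppA.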
HEK293 tox: cytotoxic compounds in HEK 293 cells; 94,000 tested, 6.6% active; Potency, µM (titrated, usually from 115 µM), for inactives: at the highest dose activity change, negative = cytotoxicity, hits mostly inhibitors; HEK 293 viability, ATP luminescence (CellTiter-Glo), 48-72 h; further: on the % scale 0 is the no-effect control and ±100 the full control effect; nearly all actives have a fitted effect of over 60% in size
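HEK 293 cells seeded at 250 cells/well were exposed to compound for 48 or 72 hr at 37 degree Celsius. Viability taken as ATP content by CellTiter-Glo luminescence.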
FLuc inh-1: inhibitors of firefly (Photinus pyralis) luciferase | purified P. pyralis luciferase, luminescence, biochemical | AID 1347043 | Potency, µM (series often up to 115 µM), hits mostly inhibitors | 76,000 tested, 2.5% active; further: on the % scale 0 is the no-effect control and ±100 the full control effect; nearly all actives have a fitted effect of over 65% in size
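Purified P. pyralis luciferase (10nM final) in 50mM Tris acetate pH 7.5, 10mM Mg acetate, 0.01% Tween-20, 0.05% BSA with 10uM D-luciferin and 10uM ATP. Compounds titrated qHTS. Luminescence imaged on CCD.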
3T3 cytotox: NIH 3T3 cell cytotoxicity | Potency, µM (titrated, usually from 96.7 µM), for inactives: at the top dose activity change, negative = cytotoxicity, most hits filed as inhibitors | 94,000 tested, 4.3% active | AID 1345082 | NIH 3T3 viability, CellTiter-Glo ATP luminescence, 48-72 h; further: on the % scale 0 is the no-effect control and ±100 the full control effect; nearly all actives have a fitted effect of over 55% in size
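Cells were seeded at 400 per well, treated with pin-transferred compound, and kept 48 or 72 hr at 37 °C before CellTiter-Glo addition and luminescence imaging of cellular ATP.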
FLuc SDR no ATP: stabilizes firefly luciferase without ATP; Potency, µM (highest dose often 32.7 µM), for the others: top-dose activation (signal gain), hits mostly activators; shares compounds with FLuc inh-1; 1,300 tested, 7.8% active; Purified FLuc-C-HiBiT, Nano-Glo HiBiT luminescence, no ATP; further: nearly all actives have a fitted effect of over 55% in size
FLuc SDR ATP: firefly luciferase binding stabilization, ATP added | AID 1963319 | purified FLuc-C-HiBiT + ATP, HiBiT complementation luminescence | shares compounds with FLuc inh-1 | 1,300 tested, 8.7% active | Potency, µM (titrated, usually from 32.7 µM), for inactives: at the top dose activation (gain of signal), usual class: activators;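 further: signal reports ligand binding via conformational change of the enzyme rather than luciferase catalysis; % of control where 0% means no effect; nearly all actives have a fitted effect of over 55% in size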
FLuc inh-2: firefly luciferase enzyme inhibition; purified FLuc-C-HiBiT enzyme, luciferin luminescence; AID 1963320; Potency, µM (series often up to 32.7 µM), inactives show at the highest dose activity change, negative = inhibition, hits mostly inhibitors; 1,300 tested, 42% active; shares compounds with FLuc inh-1; further: on the % scale 0 is the no-effect control and ±100 the full control effect; nearly all actives have a fitted effect of over 70% in size
An asterisk follows results filed as active; i = inactive; ? = inconclusive; . = no result given; [ ] = dose if it differs, or a comment. Unless noted, the call rests on the fitted dose curve; in most records, active means well fitted curve in the direction sought with a large enough effect; inconclusive means small, poorly fitted or top-dose-only effect, or another doubt; inactive means no such curve, though single readings can be large; an effect the other way counts as inactive or inconclusive. Potency means the concentration at half of the fitted maximal effect.

SMILES | NPR1 antag | HEK293 tox | FLuc inh-1 | 3T3 cytotox | FLuc SDR no ATP | FLuc SDR ATP | FLuc inh-2
Cc1cnc(C2CCOCC2)n1C1CCCN(C(=O)CCc2c[nH]c3ccccc23)C1 (stereo not given) | 5% | i | i | 1% | . | . | .
OC1CCCN(c2ccc(-c3nc(-c4cccc(C(F)(F)F)c4)no3)cn2)C1 (stereo not given) | 10µM* | ? | 1.6µM* | ? | 15% | 13% | ?
Cc1cc2c(c(-c3nc4ccccc4s3)c1)OC(CNC(=O)CCc1cccnc1)C2 (stereo not given) | . | . | . | . | 14% | 9% | ?
O=C(NCC(F)(F)F)c1cc(C2CC2)nc2onc(C3CCNC3)c12 (stereo not given) | . | -21% | . | -14% | . | . | .
CCc1nc2c(c(-c3ccc(Cl)cc3)n1)CCN(C(=O)c1ccccc1F)CC2 | 0% | -22% | i | -22% | . | . | .
CSc1ccc(NC(=O)c2ccc3c(c2)N(C)C2CCCN2C3=O)cc1 (stereo not given) | -10% | ? | 14µM* | -18% | 9% | ? | ?
COC[C@@]12CN(Cc3ccc(C(=O)O)cc3)C[C@@H]1C(C)(C)COc1ccc(OC)cc12 | . | -25% | . | ? | . | . | .
Cc1ccc(OCC(=O)N2CCC(CCOc3ccc(F)cc3)C2)cc1 (stereo not given) | -19% | ? | i | ? | . | . | .
CNC(=O)CCn1ncc2cc(OCc3ccccc3-c3cccc(NC(C)=O)c3)ccc21 | -19% | ? | 8.9µM* | ? | 27% | ? | 3.1µM*
COc1ccc(/C=C/c2ccc3c(c2)C(=O)N2CC[C@H](NC(=O)CCC(=O)O)[C@H]2C(=O)N3)cc1 | 5% | -1% | 6.3µM* | -3% | ? | ? | ?
Cc1ccc2oc(-c3ccc(C)c(NC(=O)/C=C/c4ccc(Cl)cc4)c3)nc2c1 | . | . | . | . | 22% | 15% | ?
COc1cccc(OCc2nc3ccccc3n2Cc2ccccc2)c1 | . | . | . | . | 12% | 9% | -16%
CC1(C)C[C@H](NCc2ccc(CO)o2)[C@@]2(CCC(=O)NCCN3CCOCC3)CC[C@](C)(O)C[C@@H]12 | 5% | -2% | i | -3% | . | . | .
O=C(NCCc1ccccc1)c1ccc2c(c1)nc1n2CCOC1 | . | . | . | . | ? | ? | 8.8µM*
CN(Cc1ccccc1)C(=O)[C@H]1C[C@@H](O)[C@H](O)[C@@H]2N=C(Nc3ccc(-n4cccn4)cc3)S[C@@H]21 | 6% | ? | 13µM* | -27% | 9% | ? | ?
O=C(NCC1CC1)c1cccc(OC2CN(Cc3ccncc3F)C2)c1 | 10% | -22% | i | -15% | . | . | .
Cc1ccc(-n2ncc3c(N4CCCCC4)nc(NCCCO)nc32)cc1 | . | . | . | . | 10% | 7% | -10%
Cc1ccc(Cl)cc1NC(=O)c1cc(-c2ccc3c(c2)OCCO3)on1 | . | . | . | . | ? | ? | 1.8µM*
CN(C)C(=O)c1ccc(-c2cccc(-c3ccn(CC4CC4)n3)c2)o1 | ? | ? | 7.1µM* | ? | 24% | ? | 7.9µM*
CCC(=O)N1CCN(c2nc3c(s2)CC(C(=O)O)CC3)CC1 (stereo not given) | 1% | -4% | 13µM* | ? | 11% | ? | ?
CCCC(=O)N1CCCN(c2ccnc3ccnn23)CC1 | . | -13%[172 µM] | . | -36%[138 µM] | . | . | .
Cc1cccc(OCC(=O)Nc2cccc(-c3nc4ccccc4s3)c2)c1 | . | . | . | . | 14% | 10% | ?
CN1Cc2ccc(C(=O)NCCOc3ccccc3)cc2OCC1=O | . | . | . | . | 19%[49.3 µM] | ? | ?
O=C(c1ccc(C(F)(F)F)cc1)N1CCC2(CC1)C(=NC1CCCCC1)NC(=O)N2c1cc(F)cc(F)c1 | . | 0% | . | ? | . | . | .
O=C(O)C1CCc2sc(C(=O)N3CCCC3)cc2C1 (stereo not given) | -7% | -9% | i | ? | . | . | .
O=C(C1CCCC1)N1CCCC1c1nc(C2CCOCC2)no1 (stereo not given) | 23% | -10% | i | -15% | . | . | .
CCOC(=O)C1CCCN(C(=O)c2cn3cc(-c4ccc(C)cc4)sc3n2)C1 (stereo not given) | . | ? | . | -27% | . | . | .
Cc1ccccc1N1CCN(C(=O)c2cc3n(n2)CC(c2ccc(Cl)cc2)OC3)CC1 (stereo not given) | ? | ? | i | ? | . | . | .

Compound activity (PubChem BioAssay)
